This is an account of results in PubChem BioAssay (Tox21).

Where “and” joins values, the source holds several entries; their conditions need not be identical. Identical values can stand only once. A number with no mark means an inactive call. Inconclusive results are not listed. Calls of active or inactive are those of the source. Unless noted, calls come from the whole dose curve; as a rule, active = well fitted curve in the direction sought with a large enough effect in the repeat runs; inconclusive = weak or mixed curves; inactive = no such curve, though single readings can be large; an effect the other way counts as inactive or inconclusive.

Experiment [1] in a line: qHTS assay for small molecules that induce genotoxicity in human embryonic kidney cells expressing luciferase-tagged ATAD5 (AID 651632). Note: nearly all actives have a fitted effect of over 15% in size. The gist of the method: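 Quantitative HTS in HEK293T expressing luciferase-tagged ATAD5, whose levels rise upon DNA damage. Exposure ran 16 hr at 37C and 5% CO2, with luminescence read 30 min after Amplite addition at room temperature.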
In general terms: Quantitative high-throughput screening tests each substance at several concentrations.

Experiment [2] can be described thus: qHTS assay for small molecule agonists of the p53 signaling pathway - cell viability (AID 651633; calls by dose curve; note: nearly all actives have a fitted effect of over 30% in size; note: potency is the fitted concentration of half-maximal effect). The gist of the method:
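p53RE-bla cells, seeded at 4,000 per well and rested 5 h at 37 C/5% CO2, received compounds in DMSO for 16 h at 37 C. CellTiter-Glo was then added, and luminescence was read after 30 min at room temperature to gauge cytotoxicity.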

Experiment [3] can be described thus: qHTS assay for small molecule disruptors of the mitochondrial membrane potential - cell viability (AID 720634; calls by dose curve;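 note: human HepG2 liver cancer cells; nearly all actives have a fitted effect of over 20% in size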). In short, it runs like this:
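ATP-based luminescent viability readout (CellTiter-Glo, 30 min, room temperature) in HepG2 cells multiplexed with the m-MPI membrane potential dye; compound exposure lasted 1 hr at 37 C.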

Experiment [4] in a line: qHTS assay to test for compound auto fluorescence at 535 nm (green) in HepG2 cells (AID 720675).
Experiment [5] can be described thus: qHTS assay to test for compound auto fluorescence at 460 nm (blue) in HEK293 cells (AID 720678). In short, it runs like this: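 Auto fluorescence in the blue band was quantified as triamterene equivalency. HEK293 cells were seeded at 2,000/well, dosed after a 4-5 hr attachment, and kept overnight at 37C before the 405/460 nm reading.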
Experiment [6] in a line: qHTS assay to test for compound auto fluorescence at 590 nm (red) in HEK293 cells (AID 720679). The gist of the method: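 Autofluorescence equivalency to Rose Bengal sodium, 540/590nm, in HEK293 cells exposed overnight to 23 nL compound per well.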
A short description of experiment [7]: qHTS assay to test for compound auto fluorescence at 535 nm (green) in HEK293 cells (AID 720680).
Experiment [8] is described as follows: qHTS assay to test for compound auto fluorescence at 460 nm (blue) in HEK293 cell free culture (AID 720681). The gist of the method:
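Test compounds were pinned into cell-free culture medium (DMEM with 10% FBS) and fluorescence was read directly at Ex/Em 405/460 nm. Signals were expressed as fluorescence equivalents of triamterene, with DMSO vehicle as control.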

The nature of experiment [9]: qHTS assay to test for compound auto fluorescence at 590 nm (red) in HEK293 cell free culture (AID 720683). The gist of the method:
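Tox21 10K library compounds were pinned into cell-free DMEM with 10% FBS and fluorescence was read at excitation 540 nm. Activity is expressed as Rose Bengal sodium equivalency.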

A short description of experiment [10]: qHTS assay to test for compound auto fluorescence at 590 nm (red) in HepG2 cell free culture (AID 720684). The gist of the method:
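Ex 540 / Em 590 nm read of compound in cell-free MEM (10% FBS). Rose Bengal sodium reference.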

A short description of experiment [11]: qHTS assay to test for compound auto fluorescence at 460 nm (blue) in HepG2 cell free culture (AID 720685). The gist of the method:
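Cell-free plates of MEM plus 10% FBS received 23 nL compound or DMSO vehicle; blue-channel (405/460 nm) intensity scored against triamterene as reference fluorophore.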

Experiment [12] is described as follows: qHTS assay to test for compound auto fluorescence at 535 nm (green) in HepG2 cell free culture (AID 720686).
Experiment [13] can be described thus: qHTS assay to test for compound auto fluorescence at 460 nm (blue) in HepG2 cells (AID 720687). The gist of the method:
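Cells (2,000/well in MEM with 10% FBS) attached overnight at 37 C, then were exposed to compound or DMSO for 1 hr at 37 C, 5% CO2. Fluorescence read at Ex/Em 405/460 nm, expressed as triamterene-equivalent signal.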

Experiment [14] can be described thus: qHTS assay for small molecules that induce genotoxicity in human embryonic kidney cells expressing luciferase-tagged ATAD5 - cell viability (AID 651634; calls by dose curve; note: nearly all actives have a fitted effect of over 25% in size; note: potency is the fitted concentration of half-maximal effect). In short, it runs like this: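 After 15.5 hr incubation with compound at 37C, 5% CO2, HEK293T ATAD5-luciferase cells received CellTiter-Fluor reagent; fluorescence intensity was quantified following 30 min at 37C.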

A short description of experiment [15]: qHTS assay for small molecule disruptors of the mitochondrial membrane potential (AID 720635). Note: potency is the fitted concentration of half-maximal effect. The gist of the method: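 HepG2 cells (2,000/well) attached overnight at 37C, then took compound for 1 hr at 37C, 5% CO2. Mito-MPS dye was added for 30 min; fluorescence was read at 490/535 nm (monomers) and 540/590 nm (aggregates).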
Experiment [16] has as its target Glucocorticoid receptor (Homo sapiens) (UniProt P04150). The experiment in a line: qHTS assay to identify small molecule agonists of the glucocorticoid receptor (GR) signaling pathway (AID 720691; active = well fitted activation curve with a large enough effect in the signal ratio in the repeat runs, not every such curve was filed as active; the % refers to the signal ratio). The conditions noted are these: GR-bla HeLa, beta-lactamase reporter ratio, 18 h; activation: at 62.4 µM (top of the series) unless noted. In short, it runs like this:
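Cells: GR-bla HeLa, endogenous GR with stably integrated GRE-beta-lactamase reporter. Treatment 18 h, 37 C, compounds delivered in DMSO. Detection via LiveBLAzer B/G FRET substrate, 2 h RT, fluorescence intensity.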

Experiment [17] in a line: qHTS assay to test for compound auto fluorescence at 535 nm (green) in HEK293 cell free culture (AID 720682). The gist of the method: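 Cell-free medium (DMEM, 10% FBS) receives compound or DMSO by pintool. Plate read directly at Ex 485/Em 535 nm. Signal converted to fluorescein equivalency.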
The nature of experiment [18]: qHTS assay to test for compound auto fluorescence at 590 nm (red) in HepG2 cells (AID 720674). The gist of the method:
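Compound auto-fluorescence is scored relative to Rose Bengal sodium, measured at 540/590 nm in live HepG2 cultures after 1 hr compound contact (37 C, 5% CO2).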
% is set by controls: 0 for no effect and ±100 for the full control effect.

Glucocorticoid receptor (Homo sapiens), sequence (P04150 whole entry, looked up): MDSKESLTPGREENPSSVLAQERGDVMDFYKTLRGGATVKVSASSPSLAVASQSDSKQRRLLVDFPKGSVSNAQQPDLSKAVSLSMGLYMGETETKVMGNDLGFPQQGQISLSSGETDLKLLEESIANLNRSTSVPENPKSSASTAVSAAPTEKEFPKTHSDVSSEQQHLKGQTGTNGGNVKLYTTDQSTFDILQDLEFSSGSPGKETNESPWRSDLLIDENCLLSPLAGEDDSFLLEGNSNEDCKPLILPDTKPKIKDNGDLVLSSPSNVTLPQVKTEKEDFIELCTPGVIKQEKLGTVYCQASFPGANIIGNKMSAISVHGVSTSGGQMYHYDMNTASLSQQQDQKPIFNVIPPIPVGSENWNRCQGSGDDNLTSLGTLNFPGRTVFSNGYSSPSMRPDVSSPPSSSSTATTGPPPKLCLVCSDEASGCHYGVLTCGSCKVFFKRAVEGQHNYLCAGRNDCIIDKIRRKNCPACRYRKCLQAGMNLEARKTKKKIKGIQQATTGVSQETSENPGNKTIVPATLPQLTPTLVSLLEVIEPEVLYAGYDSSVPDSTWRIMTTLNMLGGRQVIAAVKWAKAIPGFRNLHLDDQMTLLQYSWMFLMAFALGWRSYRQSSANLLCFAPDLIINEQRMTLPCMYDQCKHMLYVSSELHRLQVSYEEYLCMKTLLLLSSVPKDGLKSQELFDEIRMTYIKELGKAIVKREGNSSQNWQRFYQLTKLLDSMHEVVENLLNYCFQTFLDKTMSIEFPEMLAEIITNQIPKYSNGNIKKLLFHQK

With `COc1cc2c(cc1OC)C(C(C(=O)N(CCc1ccc(OC)c(OC)c1OC)CCc1ccc(OC)c(OC)c1OC)c1ccccc1)=NCC2` (configuration not stated), the Potency result in [1], in experiment [2], in experiment [3], in experiment [4], in experiment [6] and in experiment [9] was “inactive” in each case. In addition, the Potency result in experiment [10] and in experiment [12] was “inactive” throughout. Besides, the molecule was classed as inactive in experiment [5], in experiment [7], in [8], in experiment [11] and in experiment [13].
For `CCCCCCCCCc1ccc(OCCOCCO)cc1`, the Potency result in experiment [1], in experiment [4], in experiment [6], in experiment [9], in experiment [10] and in experiment [12] was “inactive” throughout. Besides, in experiment [16], the Potency result was “inactive”. The Potency in experiment [2] is 29.8 µM (active); in [14], 18.8 µM (active); in [15], 10.6 µM (active) and 1.44 µM (active). Further, the outcome in experiment [5], in [7], in experiment [8] and in [13] was inactive.
On to `CCCCCCCCCCCCN1CCCCCC1=O`, for which the Potency entry in experiment [1], in [4], in experiment [6], in experiment [9], in [10] and in experiment [12] was “inactive” in each case. For the same molecule, the Potency in experiment [2] was 15.4 µM (active); in experiment [14] it was 61.1 µM (active); in experiment [15], 27.3 µM (active). Besides, the call in experiment [5], in experiment [7], in experiment [8], in experiment [17], in [11] and in [13] was inactive.
As to `COc1ccnc(CS(=O)c2nc3ccc(OC(F)F)cc3[nH]2)c1OC` (configuration not stated), the Potency entry in experiment [1], in experiment [2], in [14], in experiment [3], in experiment [6] and in experiment [9] was “inactive” each time. Besides, the Potency result in experiment [10], in experiment [12] and in [16] was “inactive” in each case. The result in experiment [5], in experiment [7], in [8], in experiment [17], in experiment [11] and in [13] was inactive.
As for `CN(C)CCCN1c2ccccc2Sc2ccccc21`, the Potency entry in [1], in experiment [2] and in experiment [14] was “inactive” each time. In [18], the fluorescence, relative to Rose Bengal is 0.23% [at 18.6 µM]. Further, the fluorescence, % of triamterene in experiment [5] was 0.0346% [at 18.6 µM]. Further, the fluorescence, % of fluorescent control in [6] was -0.0069% [at 18.6 µM]; in experiment [8], -0.0313% [at 18.6 µM]; in experiment [9], 0.0444% [at 18.6 µM]; in [11], 0.0019% [at 18.6 µM]; in experiment [13], -0.0716% [at 18.6 µM]. In experiment [7], the fluorescence, % of fluorescein was -0.0365% [at 18.6 µM]. Also, the activity change in experiment [17] is -0.0157% [at 18.6 µM]. In addition, in experiment [10], the fluorescence, % of Rose Bengal is -0.194% [at 18.6 µM]. For the same molecule, the fluorescence, % of fluorescein control in experiment [12] is 0.134% [at 18.6 µM].
In the case of `CC(C)(C)Cl`, the Potency entry in [1], in experiment [2], in experiment [14], in [15], in experiment [18] and in experiment [4] was “inactive” in each case. Besides, the Potency result in [6], in experiment [9], in [10] and in [12] was “inactive” throughout. For the same molecule, the result in experiment [5], in [7], in experiment [17], in experiment [11] and in experiment [13] was inactive.
On to `Cc1nn(C)c(Oc2ccccc2)c1/C=N/OCc1ccc(C(=O)OC(C)(C)C)cc1`, for which the Potency entry in experiment [1], in experiment [2], in experiment [14], in experiment [18], in experiment [4] and in [6] was “inactive” each time. Further, the Potency entry in [9], in experiment [10], in [12] and in [16] was “inactive” throughout. In addition, in [15], the Potency was 17.2 µM (active). Further, the call in [5], in [7], in [8], in [17], in [11] and in experiment [13] was inactive.
`CN1CCC(N(Cc2cccs2)c2ccccc2)CC1`: the Potency entry in experiment [1], in experiment [2], in experiment [14], in [18], in experiment [4] and in experiment [6] was “inactive” in each case. For the same molecule, the Potency result in [10], in [12] and in experiment [16] was “inactive” throughout. Also, the molecule was classed as inactive in [5], in [7], in experiment [8], in experiment [17] and in experiment [13].
